Experimental data: PubChem BioAssay

Experiment: CREB reporter modulators under forskolin, primary screen, cell-based, PC12, CRE-LacZ reporter, forskolin-stimulated (AID 1146);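 note: PC12 cells with 6xCRE LacZ reporter stimulated by forskolin 10 µM; beta-galactosidase reporter signal reflecting CREB driven transcription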
Details: luminescence, 4.5 h, higher = more signal, called active from +8 up or from −8 down

z-score, inactive:
CC(C)CN1C(=O)[C@@]2(Cc3ccccc31)c1ccccc1C(=O)N(C1CCCCC1)[C@H]2c1ccc(CO)cc1 -0.876
COc1cccc([C@@H]2[C@@H](C)CC[C@H]3C(=O)N4[C@H](c5cccc(OC)c5)[C@@H](C)CC[C@H]4C(=O)N23)c1 -1.18
CO[C@H]1COC(=O)[C@H](Cc2ccccc2)NC(=O)CC=C[C@@H](C)[C@H](OC)COC(=O)CC=C[C@@H]1C -1.15
CO[C@H]1COC(=O)[C@@H](OCc2ccccc2)C=C[C@H](C)[C@@H](OC)COC(=O)[C@H](OCc2ccccc2)C=C[C@@H]1C -0.672
O=C1O[C@@H](c2ccccc2)[C@@H](c2ccccc2)N2[C@@H](c3ccc(O)cc3)[C@]3(C(=O)Nc4ccccc43)[C@@H](C(=O)N3CCN(c4ncccn4)CC3)[C@H]12 -0.245
O=C1O[C@@H](c2ccccc2)[C@@H](c2ccccc2)N2[C@@H](c3ccc(O)cc3)[C@]3(C(=O)Nc4ccc(C#CC5(O)CCCCCC5)cc43)[C@@H](C(=O)Nc3nc4ccccc4s3)[C@H]12 -0.908
C=CC[C@]1(C(N)=O)N=C(c2ccc(OCCCO)cc2)O[C@H]1c1ccccc1CN=[N+]=[N-] -1.31
COCCOC(=O)N1C(=O)[C@@]2(c3cc(C#CCCO)ccc31)[C@H](C(=O)N1CCCCCCC1)[C@H]1C(=O)O[C@H](c3ccccc3)[C@H](c3ccccc3)N1[C@@H]2c1ccc(O)cc1 -1.28
C=CCOC(=O)[C@@H]1[C@H]2C(=O)O[C@H](c3ccccc3)[C@H](c3ccccc3)N2[C@H](c2ccc(OCCOC(=O)[C@H]3C[C@H]4C(=O)N5CCC[C@H]5C(=O)N4[C@H]3c3ccc(O)cc3)cc2)[C@@]12C(=O)Nc1ccccc12 -1.32
